ERAP1 inh: human ERAP1 aminopeptidase inhibitors, primary screen, biochemical, single point, plate reader. Endoplasmic reticulum aminopeptidase 1 (Homo sapiens), Q9NZ08. recombinant ERAP1, Leu-AMC fluorescence, 60 min. inhibition, % at 10.7 µM. 340,000 tested, 0.15% active. AID 652197, 2013;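 active = mean replicate inhibition of at least 30%, or all replicates individually reaching that 30% level; inactive = mean below 30% and not every replicate reaching it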;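 note: 0% = neutral control wells and 100% = L-leucinethiol positive control wells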
SIRT5 inh: SIRT5 desuccinylase inhibitors, primary screen, biochemical, fluorescence imaging, single point, set 5. 330,000 tested, 1.1% active. NAD-dependent protein deacylase sirtuin-5, mitochondrial (Homo sapiens), Q9NXA8. inhibition, % at 15 µM. Purified SirT5, succinyl-peptide AMC, trypsin-coupled fluorescence. AID 652115, 2013; in the data active = inhibition above about 15%
Target sequence (Q9NXA8 whole entry, looked up): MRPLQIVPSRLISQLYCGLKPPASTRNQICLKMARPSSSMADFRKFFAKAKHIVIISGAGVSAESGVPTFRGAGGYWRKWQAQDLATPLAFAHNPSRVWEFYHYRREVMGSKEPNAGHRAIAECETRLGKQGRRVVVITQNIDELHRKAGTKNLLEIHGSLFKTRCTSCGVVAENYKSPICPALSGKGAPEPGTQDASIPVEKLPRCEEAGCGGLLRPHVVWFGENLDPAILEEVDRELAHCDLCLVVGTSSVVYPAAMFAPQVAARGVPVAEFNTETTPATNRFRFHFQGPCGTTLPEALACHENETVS
FGF22 binding: binders of human FGF22 protein, primary screen, FGF22 synaptogenesis inhibitor project, biophysical, thermal shift, single point | recombinant FGF22 thermal shift, SYPRO orange fluorescence; percent of sucrose octasulfate shift, DMSO zero | activity (Tm shift, normalised), % at 9.99 µM | 340,000 tested, 1.5% active | AID 651658, 2012;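 active = mean Tm shift, scaled 0 neutral to 100 positive control, at about 1.3% or above, every replicate too, limit read from the data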
INS-1E GSIS act: GLuc luminescence reporter in INS-1E cells, primary screen for activators of glucose-dependent secretion of insulin; INS-1E GLuc reporter insulin secretion, 2-3 h; activation, % at 16.6 µM; 370,000 tested, 0.61% active;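 active = lowest replicate activation of at least 40%, so every replicate reaches that level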;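 note: 0% = median of neutral control wells and 100% = median of IBMX positive control wells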
Casp6 inh: human caspase-6 inhibitors, primary screen, biochemical, VEID-R110 fluorescence, single point, set 2; AID 686996, 2013; purified caspase-6, Z-VEID-R110 cleavage fluorescence; 350,000 tested, 0.53% active; inhibition, % at 12.5 µM;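 active = mean inhibition across replicates at least about 35%, with every replicate also reaching that limit, limit read from the data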;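 note: 0% = median of neutral control wells and 100% = no fluorescence left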
Target sequence (P55212 24-179 limits assumed): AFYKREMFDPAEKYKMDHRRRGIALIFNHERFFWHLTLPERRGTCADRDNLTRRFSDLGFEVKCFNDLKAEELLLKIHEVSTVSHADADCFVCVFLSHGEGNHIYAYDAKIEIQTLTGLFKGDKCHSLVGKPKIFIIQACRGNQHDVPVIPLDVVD
Target sequence (P55212 194-293 limits assumed): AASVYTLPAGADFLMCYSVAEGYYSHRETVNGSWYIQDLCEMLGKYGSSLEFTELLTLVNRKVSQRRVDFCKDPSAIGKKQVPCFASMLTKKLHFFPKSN
Numbers without * were called inactive. Sampled rows, rich in hits. Any-hit rate of the full collection: about 3.3%.

How did O=S(=O)(c1ccc(=S)[nH]c1)N1CCCCCC1 do in these assays?
ERAP1 inh: 0; SIRT5 inh: 4; FGF22 binding: 0; INS-1E GSIS act: 42*; Casp6 inh: -1

Results for C[C@@H]1CN([C@@H](C)CO)C(=O)CCCn2cc(nn2)CO[C@@H]1CN(C)Cc1ccc(C(F)(F)F)cc1 ?
INS-1E GSIS act: -7

What do the screens show for `COc1cccc(-c2cnc3c(c2)C(=O)N([C@H](C)CO)C[C@H](C)[C@H](CN(C)C(=O)CN(C)C)O3)c1`?
ERAP1 inh: -5; SIRT5 inh: -3; FGF22 binding: 0; INS-1E GSIS act: 23; Casp6 inh: -1

Results for C/C=C(/C)C(=O)O[C@@H]1c2c(ccc3ccc(=O)oc23)OC(C)(C)[C@@H]1OC(=O)/C(C)=C\C ?
ERAP1 inh: -2; SIRT5 inh: 31*; FGF22 binding: 0; INS-1E GSIS act: -25; Casp6 inh: -6

What do the screens show for `O=C(C[C@@H]1C[C@H]2c3cc(NC(=O)CC4CC4)ccc3O[C@H]2[C@H](CO)O1)NCc1ccncc1`?
ERAP1 inh: -3; SIRT5 inh: 3; FGF22 binding: -1; INS-1E GSIS act: 2; Casp6 inh: -4

What do the screens show for `Oc1ccc(-c2nc3c4c(ncn3n2)-c2ccccc2CC42CCCC2)cc1`?
INS-1E GSIS act: 190*

What do the screens show for `Cc1ccc(-c2ccc3c(c2)O[C@@H](CN(C)Cc2cccnc2)[C@@H](C)CN([C@H](C)CO)S3(=O)=O)cc1`?
ERAP1 inh: 0; SIRT5 inh: 5; FGF22 binding: 0; INS-1E GSIS act: -21; Casp6 inh: -1

What do the screens show for `O=C(C[C@@H]1C[C@H]2c3cc(NC(=O)NC4CCCCC4)ccc3O[C@H]2[C@@H](CO)O1)NCc1cccnc1`?
ERAP1 inh: 0; SIRT5 inh: 1; FGF22 binding: 0; INS-1E GSIS act: 10; Casp6 inh: 0

How did C[C@H](CO)N1C[C@H](C)[C@@H](CN(C)S(=O)(=O)c2ccc(F)cc2)Oc2ccc(NS(C)(=O)=O)cc2C1=O do in these assays?
ERAP1 inh: 0; FGF22 binding: 0; INS-1E GSIS act: 1; Casp6 inh: 2

How did Cn1cc(Cl)c(C(=O)NC(=S)Nc2sc3c(c2C#N)CCCCC3)n1 do in these assays?
ERAP1 inh: 5; SIRT5 inh: -1; FGF22 binding: 52*; INS-1E GSIS act: -21; Casp6 inh: -1

Results for CC1=C(SCc2ccccc2)C(=O)c2ccccc2C1=O ?
ERAP1 inh: 6; SIRT5 inh: 3; FGF22 binding: 0; INS-1E GSIS act: -22; Casp6 inh: 64*

What do the screens show for `O=C(NC1CCCCC1)C(c1ccccc1F)N(Cc1ccco1)C(=O)c1ccccn1` (configuration not stated)?
ERAP1 inh: 1; SIRT5 inh: -2; FGF22 binding: 0; INS-1E GSIS act: -7; Casp6 inh: 1

Results for Cc1ccc(S(=O)(=O)N(C)C[C@H]2OCCCC[C@H](C)Oc3ccc(NS(=O)(=O)c4ccc(Cl)cc4)cc3C(=O)N([C@H](C)CO)C[C@@H]2C)cc1 ?
ERAP1 inh: 0; SIRT5 inh: 24*; FGF22 binding: 0; INS-1E GSIS act: 16; Casp6 inh: 2

How did COc1ccc(/C=C(\NC(=O)c2ccc([N+](=O)[O-])cc2)C(=O)N2CCOCC2)cc1 do in these assays?
ERAP1 inh: -2; SIRT5 inh: -2; FGF22 binding: 43*; INS-1E GSIS act: -10; Casp6 inh: -1

How did Cc1ccc(C)c(SCC(=O)OCC(=O)NCc2ccccc2)c1 do in these assays?
ERAP1 inh: -1; SIRT5 inh: 1; FGF22 binding: 44*; INS-1E GSIS act: 0; Casp6 inh: 2

How did CCN1/C(=C/c2ccc3cc(C)cc(C)c3[n+]2CC)Sc2cc(C)ccc21 do in these assays?
ERAP1 inh: 35*; SIRT5 inh: 3; FGF22 binding: 0; INS-1E GSIS act: -40; Casp6 inh: -37

How did C[C@H]1CN([C@@H](C)CO)C(=O)c2cccc(NS(=O)(=O)c3cccs3)c2O[C@@H]1CN(C)Cc1ccccc1 do in these assays?
ERAP1 inh: -2; SIRT5 inh: -11; FGF22 binding: 0; INS-1E GSIS act: 15; Casp6 inh: 1

What do the screens show for `O=C1NCCN1Cc1ccc(Cl)cc1`?
ERAP1 inh: -1; SIRT5 inh: 0; FGF22 binding: 44*; Casp6 inh: -1

Results for O=C(Nc1ccccc1N1CCCC1)c1cc(Cl)ccc1Cl ?
ERAP1 inh: 0; SIRT5 inh: 2; FGF22 binding: 45*; INS-1E GSIS act: 2; Casp6 inh: 1

How did C[C@H](CO)N1C[C@H](C)[C@H](CN(C)C(=O)NC2CCCCC2)Oc2ccc(NC(=O)CCN3CCOCC3)cc2C1=O do in these assays?
ERAP1 inh: 1; SIRT5 inh: -3; FGF22 binding: 0; INS-1E GSIS act: -6; Casp6 inh: 0

What do the screens show for `CCCC(=O)N1CC2(CN(C(=O)NC(C)C)C2)c2c(n(C)c3cc(OC)ccc23)[C@H]1CO`?
ERAP1 inh: -1; SIRT5 inh: -2; FGF22 binding: 0; INS-1E GSIS act: 15; Casp6 inh: 0

How did CCCN(C)C[C@H]1OCCCC[C@H](C)Oc2ccc(NS(=O)(=O)c3c(C)noc3C)cc2C(=O)N([C@@H](C)CO)C[C@H]1C do in these assays?
ERAP1 inh: -4; SIRT5 inh: 2; FGF22 binding: 1; INS-1E GSIS act: -11; Casp6 inh: 0

How did CC(=O)c1cc(C)c(OCc2cn(CC(=O)c3ccc(O)cc3)nn2)c(C)c1 do in these assays?
ERAP1 inh: 1; SIRT5 inh: 1; FGF22 binding: 0; INS-1E GSIS act: -4

Results for C[C@@H]1CN([C@@H](C)CO)S(=O)(=O)c2ccc(C#Cc3ccccn3)cc2O[C@@H]1CN(C)Cc1cccc(F)c1 ?
ERAP1 inh: 2; SIRT5 inh: 20*; FGF22 binding: 0; INS-1E GSIS act: -37; Casp6 inh: 0

How did O=C(NCCc1ccc(Cl)cc1)Nc1ccc(F)cc1 do in these assays?
ERAP1 inh: -1; SIRT5 inh: -3; FGF22 binding: 1; INS-1E GSIS act: -2; Casp6 inh: -1

Results for C[C@H]1COc2cc(NCCO)ccc2S(=O)(=O)N1 ?
ERAP1 inh: -3; SIRT5 inh: 19*; FGF22 binding: 0; INS-1E GSIS act: -2; Casp6 inh: 1

Assay outcomes deposited in PubChem by Broad Institute.
